# Screening results from PubChem BioAssay.
# Rows were chosen to be rich in hits. Some 5.5% of all compounds tested hit in one or more screens of this group.
# Six1-Eya2 inh: Six1/Eya2 interaction inhibition. AlphaScreen GST-Six1/His-Eya2 binding, biochemical; hits give low values. activity change, % (test concentration not listed). 0.56% of 360,000 active. AID 651725; in the data active = activity change below about -65%; inconclusive = mostly about -30% to -63%
#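 GST-Six1 + His-Eya2 (5X stock: 250/500 nM); Tris pH 8.0, 300 mM NaCl, 0.05% BSA, 0.02% Tween 20; GSH donor/Ni acceptor beads; 1 h 37 °C dark; AlphaScreen readout.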
# CBFb-RUNX1 inh: inhibitors of human CBF-beta and RUNX1 interaction. AlphaScreen CBFb-His/RUNX1-biotin binding, biochemical. Potency, µM (doses to about 59.8 µM), usual class: inhibitors. 230,000 tested, under 10 active. AID 1477
#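 CBF-beta (His) and RUNX1 (biotin), 30 nM each; 20 min preassociation; + compound, 15 min; + beads 50 ng each (Ni, streptavidin), 90 min; RT; AlphaScreen read.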
# MBNL1 CUG block: blocks human MBNL1 binding to CUG repeat RNA | 0.036% of 280,000 active | Potency, µM (titrated, usually from 57.5 µM), hits mostly inhibitors | Q9NR56 | TR-FRET MBNL1-His/biotin-(CUG)12 binding, 665/545 ratio; active = well fitted inhibition curve with a large enough effect in the signal ratio, with a control signal flat, not every such curve was filed as active; inconclusive = small, poorly fitted or top-dose-only effect, or effect the other way, or a change in a side signal; inactive = no such curve, though single readings can be large or run the other way; the % refers to the signal ratio
# Target sequence (Q9NR56 whole entry, looked up): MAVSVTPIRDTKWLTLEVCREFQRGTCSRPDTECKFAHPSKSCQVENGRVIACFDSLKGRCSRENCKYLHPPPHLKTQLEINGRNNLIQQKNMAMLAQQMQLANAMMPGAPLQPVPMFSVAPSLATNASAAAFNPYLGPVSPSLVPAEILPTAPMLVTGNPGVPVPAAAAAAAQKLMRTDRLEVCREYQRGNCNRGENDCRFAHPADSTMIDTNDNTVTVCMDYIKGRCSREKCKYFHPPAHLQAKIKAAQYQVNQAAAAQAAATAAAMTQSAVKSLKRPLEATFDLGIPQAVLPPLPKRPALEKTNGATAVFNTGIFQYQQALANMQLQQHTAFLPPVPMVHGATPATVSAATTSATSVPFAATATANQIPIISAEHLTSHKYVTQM
#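 Compounds (final 92 nM to 58 uM) are added to His-tagged MBNL1 and biotin-(CUG)12, then terbium anti-His antibody and streptavidin-XL665 (5 nM final). After 60 min at room temperature, the 665/545 nm ratio is read.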
# RORg inh: inhibitors of mouse ROR gamma transcriptional activity; P51450; Drosophila S2 Gal4-RORgamma UAS-luciferase reporter, 20 h; Potency, µM (series often up to 53.6 µM), most hits filed as inhibitors; 5.4% of 310,000 active; also: nearly all actives have a fitted effect of over 60% in size
#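 Compounds are pin-transferred onto Drosophila Schneider cells expressing a copper-inducible Gal4–ROR gamma transactivation domain fusion. After 1 hr, copper sulfate is added to 700 uM final; luciferase is read 20 hr later.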
# VP16 counter: Gal4-VP16 reporter inhibition counter-screen; Drosophila S2 Gal4-VP16 UAS-luciferase, luminescence, 20 h; Potency, µM (top dose mostly 53.6 µM), hits mostly inhibitors; 3.5% of 310,000 active; AID 2546;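 also: Gal4-VP16 expression switched on by copper sulfate through the metallothionein promoter; nearly all actives have a fitted effect of over 50% in size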
# CtBP-E1A blk: blocks the CtBP interaction with E1A | AID 651724 | 0.49% of 340,000 active | AlphaScreen GST-E1A/His-CtBP binding, 1536-well; hits give low values | activity change, % (test concentration not listed); in the data active = activity change below about -65%; inconclusive = mostly about -30% to -63%
#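 Homogeneous bead-based format: GST-tagged E1A captured on glutathione donor beads, His-tagged CtBP on nickel acceptor beads; compounds precede bead addition by 2 h at 37 °C.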
# Numbers stand for hits; n = inactive; u = inconclusive; x = no result given; ! = not confirmed by another sample; [ ] = dose if it differs, or a comment. Unless noted, calls follow the shape of the dose curve; as a rule, active = well fitted curve in the direction sought with a large enough effect; inconclusive = small, poorly fitted or top-dose-only effect, or another doubt; inactive = no such curve, though single readings can be large; an effect the other way counts as inactive or inconclusive.
SMILES,Six1-Eya2 inh,CBFb-RUNX1 inh,MBNL1 CUG block,RORg inh,VP16 counter,CtBP-E1A blk
N#CC1=C(N)C2=CCCC[C@H]2[C@H](c2ccccc2)C1(C#N)C#N,n,n,n,n,n,n
Cc1c(NC(=O)c2ccc(-c3ccccc3)cc2)cccc1C(=O)O,n,n,n,10µM,u,n
CCOc1ccccc1N1CCN(C2=C(NS(=O)(=O)c3cccs3)C(=O)c3ccccc3C2=O)CC1,-65,u,u,n,n,-76
O=C(NC(NC(=S)Nc1c(Cl)cccc1Cl)C(Cl)(Cl)Cl)c1cccc([N+](=O)[O-])c1 (configuration not stated),n,u,u,u,8.9µM,n
Cc1ccccc1S(=O)(=O)NC(=O)C1(C)CCN1C(=O)c1c(C)noc1C (configuration not stated),n,x,x,x,x,n
Cc1ccc(C=Nc2ccc(N(C)C)cc2)o1,u,u,u,u,u,-68
Cc1onc(-c2ccccc2Cl)c1C(=O)NNC(=O)c1ccccc1F,n,x,n,n,n,n
O=C(Nc1ccnn1C1CCN(C(=O)c2cnsn2)CC1)c1cccc(F)c1,n,x,n,n,n,n
CCN(CC)c1cc(C(F)(F)F)nc(-c2ccccn2)n1,n,n,n,2.51µM,11.2µM,n
Clc1cccc(/C=N/N2CCN(Cc3ccccc3)CC2)c1,u,x,n,n,n,x
C=CCNC(=S)N1CCN(Cc2ccccc2)CC1,n,n,n,n,n,n
CCC/C(=N/NC(=O)c1ccccc1Cl)c1ccccc1,n,n,n,n,n,n
COc1cc(/C=C2/C(=O)c3cccc([N+](=O)[O-])c3C2=O)c(Br)cc1O,n,u,x,u,35µM,n
c1ccc(-c2nc(-c3ccccn3)no2)cc1,n,n,n,2.24µM,2µM,n
CC1CCCN(S(=O)(=O)c2cc(C(=O)NCCc3ccc(S(N)(=O)=O)cc3)ccc2Cl)C1 (configuration not stated),n,x,x,x,x,n
CN(C)S(=O)(=O)c1cccc(NC(=S)Nc2ccc(Cl)cc2Cl)c1,n,n,n,20µM,u,n
COc1cc(Br)cc(/C=N/NC(=O)Cc2ccccc2)c1O,u,x,x,x,x,n
c1ccc2nc(-c3ccc(N4CCOCC4)cc3)ccc2c1,n,n,n,1.41µM,1.26µM,n
CCOC(=O)C1=C(COC(=O)c2cc(S(=O)(=O)N(C)C)ccc2C)NC(=O)NC1C (configuration not stated),n,x,x,x,x,n
CN1C(=O)c2ccc(NC(=O)C3CC3)cc2C1=O,n,x,u,n,n,n
Cc1cc(C)cc(NC(=O)Nn2cnnc2)c1,n,x,u,n,n,n
CC(C)CNC(=S)Nc1ccc(Oc2ccccc2)cc1,n,n,n,3.5µM,4µM,n
Cc1ccc2nc(-c3ccccn3)oc2c1,n,n,n,10µM,u,n
COc1ccc(NC(=O)CCN(c2ccc(OC)cc2)S(=O)(=O)c2ccc(C)c(C)c2)cc1,n,x,x,x,x,n
COCCn1c(COC)nc2ccccc21,n,n,n,n,n,n
SMILES,Six1-Eya2 inh,CBFb-RUNX1 inh,MBNL1 CUG block,RORg inh,VP16 counter,CtBP-E1A blk
CCCCC(=O)Nc1nnc(C)s1,n,n,n,n,n,n
CC(=O)c1ccc(OCC(=O)OCC(=O)NCc2ccco2)cc1,n,x,x,x,x,n
CNC(=S)NNC(=O)COc1ccc(C)c(C)c1,n,n,n,6.31µM,7.08µM,n
CCC1=NN(C(=O)c2ccc(Cl)cc2)C(O)(c2ccccc2)C1 (configuration not stated),n,x,n,u,10µM,x
O=C(N/N=C/c1cc(Cl)cc([N+](=O)[O-])c1O)c1cccc(S(=O)(=O)N2CCOCC2)c1,-91,x,x,x,x,-87
COc1ccc(NC(=O)c2cccc([N+](=O)[O-])c2)cc1,n,n,u,n,n,n
CC(/C=N/NC(=O)c1cccc([N+](=O)[O-])c1)=C\c1ccccc1,n,n,n,n,n,n
O=C(COC(=O)c1cc(-c2cccs2)nc2ccccc12)NC1CCS(=O)(=O)C1 (configuration not stated),n,n,u,n,n,x
COc1ccc(-n2c(C)nc3cc(C(=O)NCCN4CCOCC4)ccc32)cc1,n,n,n,n,n,n
Cc1ccc(C2=NN3C(C2)c2ccccc2OC32C(=O)Nc3ccccc32)cc1 (configuration not stated),n,n,n,13µM,u,n
O=[N+]([O-])c1cc2oc3c(c2c(C=NCc2ccncc2)c1O)CCCC3,n,u,x,12.6µM,u,n
O=c1c2ccccc2nc2c3ccccc3c(NCc3ccccn3)nn12,u,n,n,n,n,-69
CN(CCC#N)C(=S)NC(=O)c1ccc(S(=O)(=O)N2CCOCC2)cc1,n,n,n,5µM,u,n
CCC(C)C(=O)Nc1nnc(CCc2ccccc2)s1 (configuration not stated),n,x,n,n,n,n
COc1ccc(OC)c(NC(=O)C2CCC(CNc3c(N4CCC(C)CC4)c(=O)c3=O)CC2)c1 (configuration not stated),n,n,n,0.79µM,n,n
CCc1nc2c(OCCC3CCCCC3)cccn2c1N(C)C(=O)COc1ccccc1,n,x,x,x,x,n
COc1ccc(N2CCN(Cc3nc4ccsc4c(=O)[nH]3)CC2)cc1,n,n,n,n,n,n
COc1ccc(C)cc1-n1c(SCC(=O)N2CCOCC2)nc2ccccc2c1=O,n,x,x,x,x,n
COc1ccc(NC(=S)Nc2cccc(Cl)c2Cl)cc1OC,n,n,n,n,n,x
COC(=O)c1cc(Sc2c(Cl)cccc2Cl)ccn1,n,n,n,u,n[10 µM],n
CCOC(=O)c1cnc(-n2nc(C)cc2C)nc1N(CC)CC,u,n,n,1µM,4.5µM,n
CN(C)c1ccc(/C=N/N2C(=S)SC(C)(C)C2N(O)C(=O)Nc2ccc([N+](=O)[O-])cc2)cc1 (configuration not stated),n,u,u,7.9µM,n,n
O=C(NC(=S)Nc1cccc(Cl)c1N1CCCCC1)c1ccco1,n,n,n,3.98µM,7.08µM,n
COc1cc(/C=N/NC(=O)/C(=C/c2ccccc2)CCO)ccc1O,n,n,n,n,n,n
O=C(O)COn1c(-c2ccc(Cl)cc2)nc2ccc(Cl)cc21,n,n,n,n,n,n
Cc1ccsc1/C=N/NC(=O)c1nnn(-c2nonc2N)c1CSc1ccccc1,n,x,n,2.51µM,3.98µM,n
S=C(Nc1ccccc1Cl)NC1CCN(Cc2ccccc2)CC1,n,n,n,n,n,n
O=C(CCNC(=O)C1CCN(S(=O)(=O)c2ccc(F)cc2)CC1)NCc1ccccn1,n,x,x,x,x,n
Cc1nn(-c2ccccc2)c(C)c1C(=O)NCCc1ccccc1,n,x,n,n,n,n
